AID inh – Primary qHTS assay for inhibitors of Activation Induced Cytidine Deaminase (AID): AID signal; Potency, µM (top dose mostly 115 µM), hits mostly inhibitors; 91,000 tested, 0.32% active; Single-stranded DNA cytosine deaminase (Homo sapiens), Q9GZX7; AID deamination FRET fluorescence, UDG-coupled, 4 h; further: nearly all actives have a fitted effect of over 25% in size
Target sequence (Q9GZX7 whole entry, looked up): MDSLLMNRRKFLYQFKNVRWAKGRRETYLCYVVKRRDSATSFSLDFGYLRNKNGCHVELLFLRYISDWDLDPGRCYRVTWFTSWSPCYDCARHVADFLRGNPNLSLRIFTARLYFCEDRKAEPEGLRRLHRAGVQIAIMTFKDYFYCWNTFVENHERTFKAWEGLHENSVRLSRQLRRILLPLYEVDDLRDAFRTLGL
UDG counterscr – Primary qHTS assay for inhibitors of Activation Induced Cytidine Deaminase (AID): UDG Counterscreen signal; FRET deamination/UDG coupled assay, UDG read, 4 h; Potency, µM (series often up to 115 µM), inactives show at the top dose activity change, negative = inhibition, most hits filed as inhibitors; 91,000 tested, 0.14% active; AID 1347430, 2020; Uracil-DNA glycosylase; further: nearly all actives have a fitted effect of over 65% in size
* hit, by the source's call; i = inactive; u = inconclusive; ! = not confirmed by another sample; [ ] = another dose, or the depositor's remark. Shown are actives, neighbours in structure and some others; about 0.4% of the full set was active somewhere. The call rests on the fitted dose curve; in most records, active means well fitted curve in the direction sought with a large enough effect; inconclusive means small, poorly fitted or top-dose-only effect, or another doubt; inactive means no such curve, though single readings can be large; an effect the other way counts as inactive or inconclusive. On the % scale 0 is the no-effect control and ±100 the full control effect; potency means the concentration at half of the fitted maximal effect.

SMILES | AID inh | UDG counterscr
Cc1ccc(Cl)c(OCc2n[nH]c(=S)n2C)c1 | i | 0%
Cc1nc(-c2ccc(F)cc2)sc1CCNC(=O)c1ccc(C(C)(C)C)cc1 | 16µM* | -13%
Oc1ccc(NCc2ccccc2OCc2ccccc2)cc1 | 32µM* | 79µM*
COc1ccc(Nc2nc(Nc3ccc(F)cc3)nc3nccnc23)cc1 | 25µM* | 0%
CCCc1cc(=O)oc2cc(OCC(=O)NC3CCCC3)ccc12 | i | -8%
O=C(Cc1n[nH]c(=O)c2ccccc12)Nc1ccc(S(=O)(=O)N2CCCC2)cc1 | 40µM* | -19%
Cc1nc(-c2ccc(F)cc2)sc1CCNC(=O)c1cccs1 | u | 79µM*
Cc1cccc(-n2c(SCc3nc(-c4ccccc4C)no3)nnc2-c2ccccc2)c1 | i | 3%
CC(=O)C1=C(C)OC(=O)C1(NC(=O)c1ccccc1)C(F)(F)F (centres undefined) | i | -4%
CC1(C)CCC2=C(O1)c1ccccc1C(=O)C2=O | 7.9µM* | -12%
CCCN(CCO)CC(=O)NC(CC)CC | i | -2%
Cc1cc2c(cc1C)-c1ccccc1C2=O | i | -13%
COc1ccc2c(C)c(CC(=O)Nc3ccc(Cn4cncn4)cc3)c(=O)oc2c1 | i | 4%
CCOc1cccc(OCCn2c(-c3ccc(OC)cc3)nc3ccccc3c2=O)c1 | i | 2%
c1ccc2c[n+](Cc3cccc4ccccc34)ccc2c1 | i | -10%
Cc1ccc(CN(Cc2ccco2)C(=O)COc2cccc(C)c2C)o1 | 40µM* | -8%[57.5 µM]
CCc1ccc(-c2nc(-c3nc(-c4ccc(C)cc4C)cs3)sc2C)cc1 | i | 0%
CCc1ccc(-n2c(SCc3nc(-c4cc(OC)ccc4OC)no3)nnc2-c2ccccc2)cc1 | u | -22%
Cc1nn(-c2ccc3nnc(C)n3n2)c2c1C(c1cccc(OC(C)C)c1)CC(=O)N2 (centres undefined) | i | 11%
CC(C)(C)c1ccc(CSc2nc3c(c(=O)[nH]2)CCCC3)cc1 | i | 79µM*
O=C(CN1CCC(C(=O)NCc2ccco2)CC1)NC1CCCC1 | i | -9%
COc1ccccc1S(=O)(=O)Cc1ccc(C(=O)N2CCN(c3cc(Cl)ccc3C)CC2)o1 | u | 89µM*
CCc1ccc(Nc2nc3ccccc3nc2NS(=O)(=O)c2ccccc2)cc1 | 28µM*! | 3%
Oc1ccc(NCc2ccccc2OCc2ccccc2Cl)cc1 | 32µM* | -18%
COCCCNC(=O)c1cc2c(-c3cccc(OC)c3)nn(C)c2s1 | i | -26%
SMILES | AID inh | UDG counterscr
CCCc1cc(=O)[nH]c(SCc2noc(-c3ccc(F)cc3)n2)n1 | i | -5%
O=C1CCCC2=C1C(c1ccc(C(F)(F)F)cc1)C1=C(N2)c2ccccc2C1=O (centres undefined) | i | -1%
COc1ccccc1C(=O)Nc1nc2nc(C)c(Cc3ccccc3)c(=O)n2[nH]1 | 35µM* | -1%
Cc1ccc(C2CCN(C(=O)c3cnn(-c4ccc(C)cc4)c3C3CCN(C(=O)OC(C)(C)C)CC3)C2)cc1 (centres undefined) | i | 52%
O=C(CSc1nccn1-c1cccc(Cl)c1)Nc1cccc(C(F)(F)F)c1 | 32µM* | -20%
O=C(NNS(=O)(=O)c1ccccc1[N+](=O)[O-])c1cccs1 | i | 4%
Cc1cc(NC(=O)COC(=O)C2(c3cccc(F)c3)CCCC2)no1 | i | 0%
Cc1cc(N(C)Cc2ccccc2)n2nc(-c3ccc(C(C)(C)C)cc3)nc2n1 | 35µM* | 0%
COc1ccc2c(C)c(CC(=O)NCCCn3ccnc3)c(=O)oc2c1C | i | -8%
COc1ccc(-c2noc(CSc3nnc(-c4ccncc4)n3-c3ccc(OC)cc3)n2)cc1 | u | 79µM*
O=C(Cn1cnc2nc3c(cc2c1=O)CCCC3)N1CCN(c2cccc(C(F)(F)F)c2)CC1 | i | -8%
Cc1ccc(-c2noc(CSc3nnc(C)n3-c3ccc(C)cc3)n2)cc1 | u | -21%
O=[N+]([O-])c1ccc(Nc2ccccc2Cl)c2nonc12 | i | -2%
CCC(NC(=O)C(C)c1ccc(-c2ccccc2)c(F)c1)C(=O)O (centres undefined) | i | 1%
CC(=O)N1CCc2c(sc3nc(SCC(C)C)n(-c4ccc(F)c(Cl)c4)c(=O)c23)C1 | i | 0%
CC(=O)NCc1ccc(-c2csc(-c3ccc(C(C)C)cc3)n2)o1 | i | 6%
CCc1ccc(S(=O)(=O)c2nnn3c2nc(N2CCC(C(N)=O)CC2)c2cc(Cl)ccc23)cc1 | 25µM* | -14%
